Over roughly 9,900 sequences, “r (bound/input frequency ratio)” has its median near 0.7; the highest 2% begin near 6.5. For the sample, the highest values were picked, then their nearest neighbours and some sequences at random.
B1: ENSMUSG00000031028.174|Tub|17:22 (ssRNA)
RNA: GGGAGUUCUACAGUCCGACGAUCGCUUCGAUAUCCGCAUGCUAAGAGGUAGCGGACCUCACACACGUUCACCAACAGCAAUGCUGAUCCCUGAGUAUAGGGCACAUGUCUCUUGGUUACCUCACUGGUUAAUGGCAGAGUUGAGAACCUCAAAUUCUUUUGUUCCUACUGUUGCCCAGAAACUAGACUCUCUGACCUGCUAGGGUCUAUUCUGCAUGUCCUUUCUCUUCCCAGUUCCAGAGAUGAAACCCCUCCGAGUUAAUGUAUAAGGUUGGAAACCUUUCAGUAGGGAAUCAGGCAGUUCCUCUUGCGGUCGCACUAGUGUGGAAUUCUCGGGUGUCAAGG
B2: ENSMUSG00000029028.255|Lrrc47 (ssRNA)
RNA: GGGAGUUCUACAGUCCGACGAUCGCUUCGAUAUCCGCAUGCUAGCUCACAGGUCCCUUUGAGUGGCUGUGGCAAGUACUCACCUACUAAGUGUUUAGGGUGGAGCUAUCCUGUGCUCACCCUGUCUCCCCCCAGUUCCUGCUGUUCCCUCCAGCCCAGCCCAGCCCAGGUGUGAGAUUCAUUGAGAUUUUUGAAACUGUUUUUACAGAUUCAAGCAGAACGCCUCUUUGUUCUAAUAAAAACCCUUGGUAACGACAUCUCUGCAUCAGCAGCCUUAGCACAUGCGUCUCCCAGGACAGUGUUGCUCUUGCGGUCGCACUAGUGUGGAAUUCUCGGGUGUCAAGG
B3: ENSMUSG00000029636.271|Wasf3|45:50 (ssRNA)
RNA: GGGAGUUCUACAGUCCGACGAUCGCUUCGAUAUCCGCAUGCUAAGUGAAAGCCCAUGUGCAAGCCCCUCCCUACGCCCUGCUUUGGCCACACACUGAGUGCUCUGUGCUGCGCCAUGGCCAUCCUGGAGCCUGCGCACACGUGGCCGCUGCUGUGACUCGCUGUCCUUGGUAAUUGGUGAGAGGCUUUUUCUUUCUUUCUCAGUUCUGCUUUUCCACACUGAGACCCACCAUGUUGACAUCAUCCUCGCGACGUUGACAUUUGAGCCUUUUGUUCUGUCUCCCAUGUGCCCUGUAGAACCCAGCUCUUGCGGUCGCACUAGUGUGGAAUUCUCGGGUGUCAAGG
B4: ENSMUSG00000022095.270|Fam160b2 (ssRNA)
RNA: GGGAGUUCUACAGUCCGACGAUCGCUUCGAUAUCCGCAUGCUAAGAGCGAGCUAUGAAUGAAUGUGAGUGUGUGUGUGUGUGUGUGUGAGAGAGAGAGAGAGAGAGAGAGAGCUGUGAGUACACAUGGGUGCUGGUGUGGGACAGGAGCAGAUCUUGGUGGAGUGGGUCUACACUUGAGAUUUGUACUCGUUUGAGAGGCUGGGCAAUACUCAAUGCACUUUGGCAUUUGCAUGGUGUCUUCACAACAGCACAGCAAUAAACAUUGUGAUUGUGUGGACAUGCUGACUCUCCCCAGUCUGCUUCUCUUGCGGUCGCACUAGUGUGGAAUUCUCGGGUGUCAAGG
B5: ENSMUSG00000022095.269|Fam160b2 (ssRNA)
RNA: GGGAGUUCUACAGUCCGACGAUCGCUUCGAUAUCCGCAUGCUAAGAGAGAGAGCGAGCUAUGAAUGAAUGUGAGUGUGUGUGUGUGUGUGUGUGAGAGAGAGAGAGAGAGAGAGAGAGCUGUGAGUACACAUGGGUGCUGGUGUGGGACAGGAGCAGAUCUUGGUGGAGUGGGUCUACACUUGAGAUUUGUACUCGUUUGAGAGGCUGGGCAAUACUCAAUGCACUUUGGCAUUUGCAUGGUGUCUUCACAACAGCACAGCAAUAAACAUUGUGAUUGUGUGGACAUGCUGACUCUCCCCAGUCUCUUGCGGUCGCACUAGUGUGGAAUUCUCGGGUGUCAAGG
B6: ENSMUSG00000022095.270|Fam160b2|25:45;92:96;228:233 (ssRNA)
RNA: GGGAGUUCUACAGUCCGACGAUCGCUUCGAUAUCCGCAUGCUAAGAGCGAGCUAUGAAUGAAUGUGACACACACACACACACACACACAGAGAGAGAGAGAGAGAGAGAGAGCUGUGAGUACACAUGGGUGCUGCACACGGACAGGAGCAGAUCUUGGUGGAGUGGGUCUACACUUGAGAUUUGUACUCGUUUGAGAGGCUGGGCAAUACUCAAUGCACUUUGGCAUUUGCAUGGUGUCUUCACAACAGCACAGCAAUAAACAUUGUGAUACACACGACAUGCUGACUCUCCCCAGUCUGCUUCUCUUGCGGUCGCACUAGUGUGGAAUUCUCGGGUGUCAAGG
B7: ENSMUSG00000022095.268|Fam160b2|37:57;104:108;240:245 (ssRNA)
RNA: GGGAGUUCUACAGUCCGACGAUCGCUUCGAUAUCCGCAUGCUAAGAGAGAGAGAGAGAGCGAGCUAUGAAUGAAUGUGACACACACACACACACACACACAGAGAGAGAGAGAGAGAGAGAGAGCUGUGAGUACACAUGGGUGCUGCACACGGACAGGAGCAGAUCUUGGUGGAGUGGGUCUACACUUGAGAUUUGUACUCGUUUGAGAGGCUGGGCAAUACUCAAUGCACUUUGGCAUUUGCAUGGUGUCUUCACAACAGCACAGCAAUAAACAUUGUGAUACACACGACAUGCUGACUCUCCUCUUGCGGUCGCACUAGUGUGGAAUUCUCGGGUGUCAAGG
B8: ENSMUSG00000022095.272|Fam160b2 (ssRNA)
RNA: GGGAGUUCUACAGUCCGACGAUCGCUUCGAUAUCCGCAUGCUAGAAUGAAUGUGAGUGUGUGUGUGUGUGUGUGUGAGAGAGAGAGAGAGAGAGAGAGAGCUGUGAGUACACAUGGGUGCUGGUGUGGGACAGGAGCAGAUCUUGGUGGAGUGGGUCUACACUUGAGAUUUGUACUCGUUUGAGAGGCUGGGCAAUACUCAAUGCACUUUGGCAUUUGCAUGGUGUCUUCACAACAGCACAGCAAUAAACAUUGUGAUUGUGUGGACAUGCUGACUCUCCCCAGUCUGCUUUUCUUUUCCCCACUCUUGCGGUCGCACUAGUGUGGAAUUCUCGGGUGUCAAGG
B9: ENSMUSG00000022095.273|Fam160b2 (ssRNA)
RNA: GGGAGUUCUACAGUCCGACGAUCGCUUCGAUAUCCGCAUGCUAAUGUGAGUGUGUGUGUGUGUGUGUGUGAGAGAGAGAGAGAGAGAGAGAGAGCUGUGAGUACACAUGGGUGCUGGUGUGGGACAGGAGCAGAUCUUGGUGGAGUGGGUCUACACUUGAGAUUUGUACUCGUUUGAGAGGCUGGGCAAUACUCAAUGCACUUUGGCAUUUGCAUGGUGUCUUCACAACAGCACAGCAAUAAACAUUGUGAUUGUGUGGACAUGCUGACUCUCCCCAGUCUGCUUUUCUUUUCCCCAAGCUUUCUCUUGCGGUCGCACUAGUGUGGAAUUCUCGGGUGUCAAGG
B10: ENSMUSG00000022095.271|Fam160b2|19:39;86:90;222:227 (ssRNA)
RNA: GGGAGUUCUACAGUCCGACGAUCGCUUCGAUAUCCGCAUGCUAAGCUAUGAAUGAAUGUGACACACACACACACACACACACAGAGAGAGAGAGAGAGAGAGAGAGCUGUGAGUACACAUGGGUGCUGCACACGGACAGGAGCAGAUCUUGGUGGAGUGGGUCUACACUUGAGAUUUGUACUCGUUUGAGAGGCUGGGCAAUACUCAAUGCACUUUGGCAUUUGCAUGGUGUCUUCACAACAGCACAGCAAUAAACAUUGUGAUACACACGACAUGCUGACUCUCCCCAGUCUGCUUUUCUUUCUCUUGCGGUCGCACUAGUGUGGAAUUCUCGGGUGUCAAGG
B11: ENSMUSG00000022095.268|Fam160b2 (ssRNA)
RNA: GGGAGUUCUACAGUCCGACGAUCGCUUCGAUAUCCGCAUGCUAAGAGAGAGAGAGAGAGCGAGCUAUGAAUGAAUGUGAGUGUGUGUGUGUGUGUGUGUGAGAGAGAGAGAGAGAGAGAGAGAGCUGUGAGUACACAUGGGUGCUGGUGUGGGACAGGAGCAGAUCUUGGUGGAGUGGGUCUACACUUGAGAUUUGUACUCGUUUGAGAGGCUGGGCAAUACUCAAUGCACUUUGGCAUUUGCAUGGUGUCUUCACAACAGCACAGCAAUAAACAUUGUGAUUGUGUGGACAUGCUGACUCUCCUCUUGCGGUCGCACUAGUGUGGAAUUCUCGGGUGUCAAGG
B12: ENSMUSG00000022095.271|Fam160b2 (ssRNA)
RNA: GGGAGUUCUACAGUCCGACGAUCGCUUCGAUAUCCGCAUGCUAAGCUAUGAAUGAAUGUGAGUGUGUGUGUGUGUGUGUGUGAGAGAGAGAGAGAGAGAGAGAGAGCUGUGAGUACACAUGGGUGCUGGUGUGGGACAGGAGCAGAUCUUGGUGGAGUGGGUCUACACUUGAGAUUUGUACUCGUUUGAGAGGCUGGGCAAUACUCAAUGCACUUUGGCAUUUGCAUGGUGUCUUCACAACAGCACAGCAAUAAACAUUGUGAUUGUGUGGACAUGCUGACUCUCCCCAGUCUGCUUUUCUUUCUCUUGCGGUCGCACUAGUGUGGAAUUCUCGGGUGUCAAGG
B13: ENSMUSG00000022095.272|Fam160b2|13:33;80:84;216:221 (ssRNA)
RNA: GGGAGUUCUACAGUCCGACGAUCGCUUCGAUAUCCGCAUGCUAGAAUGAAUGUGACACACACACACACACACACACAGAGAGAGAGAGAGAGAGAGAGAGCUGUGAGUACACAUGGGUGCUGCACACGGACAGGAGCAGAUCUUGGUGGAGUGGGUCUACACUUGAGAUUUGUACUCGUUUGAGAGGCUGGGCAAUACUCAAUGCACUUUGGCAUUUGCAUGGUGUCUUCACAACAGCACAGCAAUAAACAUUGUGAUACACACGACAUGCUGACUCUCCCCAGUCUGCUUUUCUUUUCCCCACUCUUGCGGUCGCACUAGUGUGGAAUUCUCGGGUGUCAAGG
B14: ENSMUSG00000022095.269|Fam160b2|31:51;98:102;234:239 (ssRNA)
RNA: GGGAGUUCUACAGUCCGACGAUCGCUUCGAUAUCCGCAUGCUAAGAGAGAGAGCGAGCUAUGAAUGAAUGUGACACACACACACACACACACACAGAGAGAGAGAGAGAGAGAGAGAGCUGUGAGUACACAUGGGUGCUGCACACGGACAGGAGCAGAUCUUGGUGGAGUGGGUCUACACUUGAGAUUUGUACUCGUUUGAGAGGCUGGGCAAUACUCAAUGCACUUUGGCAUUUGCAUGGUGUCUUCACAACAGCACAGCAAUAAACAUUGUGAUACACACGACAUGCUGACUCUCCCCAGUCUCUUGCGGUCGCACUAGUGUGGAAUUCUCGGGUGUCAAGG
B15: ENSMUSG00000022095.266|Fam160b2|1:10;49:69;116:120;252:257 (ssRNA)
RNA: GGGAGUUCUACAGUCCGACGAUCGCUUCGAUAUCCGCAUGCUAACACACACACAGAGAGAGAGAGAGAGAGCGAGCUAUGAAUGAAUGUGACACACACACACACACACACACAGAGAGAGAGAGAGAGAGAGAGAGCUGUGAGUACACAUGGGUGCUGCACACGGACAGGAGCAGAUCUUGGUGGAGUGGGUCUACACUUGAGAUUUGUACUCGUUUGAGAGGCUGGGCAAUACUCAAUGCACUUUGGCAUUUGCAUGGUGUCUUCACAACAGCACAGCAAUAAACAUUGUGAUACACACGACCUCUUGCGGUCGCACUAGUGUGGAAUUCUCGGGUGUCAAGG

Target: TDP-43 (Homo sapiens, UniProt Q13148 1-414)
Sequence (Q13148 whole entry): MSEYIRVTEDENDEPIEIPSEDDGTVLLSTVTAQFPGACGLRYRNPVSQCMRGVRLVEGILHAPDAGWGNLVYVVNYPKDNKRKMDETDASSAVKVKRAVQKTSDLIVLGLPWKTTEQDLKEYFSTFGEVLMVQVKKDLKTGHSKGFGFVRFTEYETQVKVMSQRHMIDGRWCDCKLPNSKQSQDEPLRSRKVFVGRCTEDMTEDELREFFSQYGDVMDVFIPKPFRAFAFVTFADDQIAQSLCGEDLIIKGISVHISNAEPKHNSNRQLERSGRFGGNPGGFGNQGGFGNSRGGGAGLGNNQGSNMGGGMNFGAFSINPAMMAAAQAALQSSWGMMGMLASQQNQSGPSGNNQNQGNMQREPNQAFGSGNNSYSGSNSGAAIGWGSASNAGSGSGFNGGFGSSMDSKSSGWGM
Experiment: RNA Bind-n-Seq with designed 260-mer pool; 25 mM Tris-HCl, 150 mM KCl, 3 mM MgCl2, BSA (printed 500 mg/mL), 20 units/mL SUPERase IN; pH not stated; 500 nM RNA pool, 1 h, 4 C; TDP-43 5, 50, 500 nM; high values mean tight binding
Conditions: protein: recombinant; tags: SBP (GST cleaved off with PreScission; pGEX-GST-SBP)
How it was run: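 Recombinant SBP-tagged TDP-43 at 5, 50 or 500 nM was captured on streptavidin beads, then incubated 1 h at 4 °C with 500 nM of an in vitro-transcribed 260-nt 3′ UTR oligo pool in 25 mM Tris-HCl, 150 mM KCl, 3 mM MgCl2, BSA and SUPERase IN. Bound RNA was washed, eluted with biotin, reverse transcribed, PCR-amplified and sequenced. Binding is R, each oligo's mapped-read-normalized abundance in the bound sample divided by its abundance in input. Duplicates used two independent protein batches.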

Binder	binding signal
B1	0.553 R (bound/input frequency ratio)
B2	0.69 R (bound/input frequency ratio)
B3	0.821 R (bound/input frequency ratio)
B4	7.19 R (bound/input frequency ratio)
B5	7.25 R (bound/input frequency ratio)
B6	4.7 R (bound/input frequency ratio)
B7	6.08 R (bound/input frequency ratio)
B8	5.79 R (bound/input frequency ratio)
B9	5.83 R (bound/input frequency ratio)
B10	4.21 R (bound/input frequency ratio)
B11	6.67 R (bound/input frequency ratio)
B12	7.64 R (bound/input frequency ratio)
B13	4.46 R (bound/input frequency ratio)
B14	4.63 R (bound/input frequency ratio)
B15	4.83 R (bound/input frequency ratio)
